PubChem BioAssay (EPA / NIEHS)
Records with an inconclusive call do not appear. The source made the active and inactive calls. How the source made its calls, unless noted: active means hit-call score of the fitted dose curve at least 0.9, where 1 is the maximum; inactive means score below 0.9.

What was measured:
[1] = ACEA_ER_80hr: ACEA Biosciences xCELLigence Real-Time Cell Analysis on Estrogen Receptor Agonism for Proliferation (AID 2282667; active means hit-call score of the fitted dose curve at least 0.9, where 1 is the maximum); settings: T47D proliferation, impedance (xCELLigence), 80 h
In short: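 Impedance readout (RT-CES) of T47D proliferation at 80 h post-dose; gain of signal vs DMSO baseline. Compounds: 8 conc, 1:4 serial, top 100 uM final, ≤0.5% DMSO; biological duplicate.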

[2] = ATG_CRE_CIS: Attagene CIS-FACTORIAL HepG2 Assay for human cAMP Responsive Element (CRE) binding protein 3 (AID 2282926); settings: HepG2 CRE cis-reporter, Attagene multiplexed mRNA; actives raise or lower the signal
In short: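 Endogenous CRE-binding activity in HepG2 is reported through a cis-regulated transfected reporter. Following a day of exposure, mRNA levels are determined by reverse transcription PCR and fluorescent fragment analysis; fits run in both directions versus DMSO.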

[3] = target: CCAAT/enhancer-binding protein beta (Homo sapiens) (UniProt P17676); test: ATG_C_EBP_CIS: Attagene CIS-FACTORIAL HepG2 Assay for human CCAAT/Enhancer Binding Protein (C/EBP) beta (AID 2282927); settings: HepG2 Attagene cis-factorial transcription factor reporter; actives raise or lower the signal
In short: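 RT-PCR/capillary electrophoresis fluorescence of reporter mRNA, 24 h post-dose, in HepG2 cells carrying transfected cis-promoter reporter units. Bidirectional curve fitting against DMSO baseline captures gain or loss of signal.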

[4] = ATG_CMV_CIS: Attagene CIS-FACTORIAL HepG2 Assay for human CMV (Internal Marker) (AID 2282928); settings: HepG2 CMV promoter reporter, transcription factor profiling; actives raise or lower the signal;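 further: endpoint acts as a background internal control marker rather than a target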
In short: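 Cell system: HepG2, transiently transfected multiple reporter units under cis promoters. Exposure: 24 h. Detection: RT-PCR, FAM labeling, HpaI digestion, capillary electrophoresis. Analysis: bidirectional, DMSO baseline.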

[5] = ATG_DR4_LXR_CIS: Attagene CIS-FACTORIAL HepG2 Assay for human Liver X Receptor (LXR), DR4 submotif (AID 2282929); settings: HepG2 Attagene DR4 cis-reporter, mRNA transcription; actives raise or lower the signal
In short: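 Endogenous factor activity at a DR4 cis-element is read as reporter mRNA in transiently transfected HepG2 cells. Exposure lasts 24 h; transcripts are amplified, fluorescently labelled and sized by capillary electrophoresis, with DMSO as baseline.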

[6] = target: Aryl hydrocarbon receptor (Homo sapiens) (UniProt P35869); test: ATG_Ahr_CIS: Attagene CIS-FACTORIAL HepG2 Assay for human Aryl Hydrocarbon Receptor (Ahr) (AID 2282930); settings: HepG2 AhR cis-factorial reporter transcription; actives raise or lower the signal
In short: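 HepG2 cells transiently transfected with cis-element-driven multiplexed reporter transcription units; endogenous transcription factor activity measured as reporter mRNA 24 h after dosing. RT-PCR, 6-FAM labelling, HpaI digestion, capillary electrophoresis; bidirectional fitting versus DMSO baseline.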

[7] = ATG_AP_1_CIS: Attagene CIS-FACTORIAL HepG2 Assay for human Activator Protein 1 (AP-1) (AID 2282931); settings: HepG2 Attagene cis-factorial AP-1 reporter mRNA; actives raise or lower the signal
In short: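 Fluorescence of labelled PCR fragments separated by capillary electrophoresis gives reporter mRNA levels. HepG2 with transfected cis-regulated reporter units, 24 h exposure; DMSO serves as baseline for bidirectional curve fits.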

[8] = ATG_AP_2_CIS: Attagene CIS-FACTORIAL HepG2 Assay for human Activator Protein 2 (AP-2) (AID 2282932); settings: HepG2 AP-2 cis-reporter, Attagene transcription factor profiling; actives raise or lower the signal
In short: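 Bidirectional curve fitting against DMSO was applied to reporter mRNA signals from HepG2 cells 24 h after dosing. Cis-promoter reporter units, transiently transfected, were read by RT-PCR plus capillary electrophoresis.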

[9] = ATG_BRE_CIS: Attagene CIS-FACTORIAL HepG2 Assay for human Bone Morphogenetic Protein (BMP) Response Element (BRE) (AID 2282933); settings: HepG2 BMP response element reporter, Attagene transcription factor profiling; actives raise or lower the signal
In short: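 Endogenous transcription factor activity at a BMP response element was monitored in transfected HepG2 cells 24 h after dosing. Fluorescent RT-PCR products were resolved by capillary electrophoresis, and activity was fitted in both directions versus DMSO.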

[10] = target: Retinoic acid receptor alpha (Homo sapiens) (UniProt P10276); test: ATG_DR5_RAR_CIS: Attagene CIS-FACTORIAL HepG2 Assay for human Retinoic Acid Receptor Alpha (RARE), DR5 submotif (AID 2282934); settings: HepG2 Attagene cis-factorial RARE DR5 reporter, mRNA; actives raise or lower the signal
In short: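 HepG2 cells transiently transfected with multiplexed reporter units under cis (DR5 RARE) promoters, so endogenous transcription factor activity is measured. After 24 h compound exposure, reporter mRNA is quantified by RT-PCR with fluorescent labelling and capillary electrophoresis; bidirectional fitting versus DMSO.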

[11] = target: Transcription factor E2F1 (Homo sapiens) (UniProt Q01094); test: ATG_E2F_CIS: Attagene CIS-FACTORIAL HepG2 Assay for human E2F Transcription Factor 1 (AID 2282935); settings: HepG2 Attagene cis-reporter, E2F reporter RNA transcripts; actives raise or lower the signal
In short: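 Multiplexed cis-reporter assay: HepG2, transient transfection, 24 h dosing, mRNA quantitation by labeled RT-PCR and CE.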

[12] = ATG_E_Box_CIS: Attagene CIS-FACTORIAL HepG2 Assay for human Enhancer Box (E-box) (AID 2282936); settings: HepG2 E-box cis-reporter transcription, actives raise or lower the signal
In short: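 Multiplexed CIS reporter system in transiently transfected HepG2 cells measures native transcription factor activity. Reporter RNA after 24 h exposure is profiled by RT-PCR-capillary electrophoresis.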

[13] = ATG_M_61_CIS: Attagene CIS-FACTORIAL HepG2 Assay for M61 Transcription Factor (Internal Marker) (AID 2282937); settings: HepG2 Attagene CIS-FACTORIAL M61 internal marker reporter; actives raise or lower the signal
In short: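 This endpoint serves as an internal background control within a multiplexed HepG2 cis-reporter panel. Cells are exposed for 24 h; reporter mRNA is amplified, fluorescently labelled and sized by capillary electrophoresis, with DMSO as negative control.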

[14] = ATG_EGR_CIS: Attagene CIS-FACTORIAL HepG2 Assay for human Early Growth Response 1 (EGR1) (AID 2282938); settings: HepG2 Attagene CIS-FACTORIAL EGR reporter mRNA; actives raise or lower the signal
In short: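 HepG2, transient MRTU transfection (cis promoters), 24 h compound. RNA → RT (oligo-dT) → PCR → 6-FAM labelling → HpaI cut → CE fluorescence. Bidirectional fit, DMSO baseline.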

[15] = ATG_M_19_CIS: Attagene CIS-FACTORIAL HepG2 Assay for M19 Transcription Factor (Internal Marker) (AID 2282939); settings: HepG2 Attagene CIS-FACTORIAL M19 internal marker reporter; actives raise or lower the signal
In short: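 Background-control endpoint from a multiplexed HepG2 reporter panel. Cells carrying cis-regulated reporter constructs are treated 24 h, then reporter transcripts are amplified, fluorescently labelled and sized by capillary electrophoresis. DMSO defines baseline.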

[16] = ATG_ERE_CIS: Attagene CIS-FACTORIAL HepG2 Assay for Estrogen Response Element (ERE) (AID 2282940); settings: HepG2 ERE cis-reporter, Attagene RNA transcript; actives raise or lower the signal
In short: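 Cells used were human hepatoma HepG2, transfected with multiple reporter transcription units under cis-regulatory promoters. Reporter mRNA, read 24 h post-dosing via fluorescent RT-PCR products on capillary electrophoresis, was fitted bidirectionally relative to DMSO.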

[17] = ATG_Ets_CIS: Attagene CIS-FACTORIAL HepG2 Assay for human Erythroblast Transformation Specific (ETS) (AID 2282941); settings: HepG2 ETS cis-reporter transcription, actives raise or lower the signal
In short: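 After transient cis-reporter transfection, HepG2 cells receive test chemical for 24 h. Reporter mRNA levels, measured by RT-PCR and capillary electrophoresis fluorescence, are analysed bidirectionally relative to the DMSO baseline.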

[18] = ATG_FoxO_CIS: Attagene CIS-FACTORIAL HepG2 Assay for human Forkhead box O (FoxO) (AID 2282943); settings: HepG2 Attagene cis-reporter, FoxO element, mRNA; actives raise or lower the signal
In short: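 HepG2 cells transiently transfected with cis-promoter-driven multiple reporter transcription units; 24 h after chemical dosing, reporter mRNA quantified by RT-PCR, fluorescent primer extension, HpaI digestion and capillary electrophoresis. Bidirectional fitting versus DMSO baseline.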

[19] = ATG_GATA_CIS: Attagene CIS-FACTORIAL HepG2 Assay for human GATA Binding Protein (AID 2282944); settings: HepG2 GATA cis-element reporter, Attagene multiplex mRNA; actives raise or lower the signal
In short: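 Endogenous transcription factor activity was captured through cis-promoter-driven reporters in transfected HepG2 cells. After 24 h exposure, reporter transcripts were quantified by RT-PCR with fluorescent capillary electrophoresis, and responses fitted both directions against DMSO.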

[20] = target: Hepatocyte nuclear factor 3-beta (Homo sapiens) (UniProt Q9Y261); test: ATG_FoxA2_CIS: Attagene CIS-FACTORIAL HepG2 Assay for human Forkhead box A2 (FOXA2) (AID 2282942); settings: HepG2 cis-reporter transcription factor activity, 24 h; actives raise or lower the signal
In short: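 Cells: HepG2, transient multiplex reporter transfection. Exposure 24 h. Detection: reporter-specific RT-PCR, fluorescent labelling, restriction digest, capillary electrophoresis. Analysis: bidirectional curve fit, DMSO as negative control.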

Measured: AC50

Sequence of Transcription factor E2F1 (Homo sapiens) (Q01094 whole entry, looked up): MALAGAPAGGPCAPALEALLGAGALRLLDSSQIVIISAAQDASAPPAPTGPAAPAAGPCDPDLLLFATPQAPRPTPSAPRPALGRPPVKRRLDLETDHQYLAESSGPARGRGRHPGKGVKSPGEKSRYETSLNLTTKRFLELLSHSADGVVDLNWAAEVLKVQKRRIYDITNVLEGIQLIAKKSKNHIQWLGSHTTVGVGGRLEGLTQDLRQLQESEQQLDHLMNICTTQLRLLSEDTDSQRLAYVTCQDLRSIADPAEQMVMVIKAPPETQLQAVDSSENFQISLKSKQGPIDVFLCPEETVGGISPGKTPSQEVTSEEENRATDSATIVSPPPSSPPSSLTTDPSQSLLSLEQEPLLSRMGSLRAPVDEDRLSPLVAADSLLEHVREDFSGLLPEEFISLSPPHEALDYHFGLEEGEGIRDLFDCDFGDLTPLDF
Sequence of Aryl hydrocarbon receptor (Homo sapiens) (P35869 whole entry, looked up): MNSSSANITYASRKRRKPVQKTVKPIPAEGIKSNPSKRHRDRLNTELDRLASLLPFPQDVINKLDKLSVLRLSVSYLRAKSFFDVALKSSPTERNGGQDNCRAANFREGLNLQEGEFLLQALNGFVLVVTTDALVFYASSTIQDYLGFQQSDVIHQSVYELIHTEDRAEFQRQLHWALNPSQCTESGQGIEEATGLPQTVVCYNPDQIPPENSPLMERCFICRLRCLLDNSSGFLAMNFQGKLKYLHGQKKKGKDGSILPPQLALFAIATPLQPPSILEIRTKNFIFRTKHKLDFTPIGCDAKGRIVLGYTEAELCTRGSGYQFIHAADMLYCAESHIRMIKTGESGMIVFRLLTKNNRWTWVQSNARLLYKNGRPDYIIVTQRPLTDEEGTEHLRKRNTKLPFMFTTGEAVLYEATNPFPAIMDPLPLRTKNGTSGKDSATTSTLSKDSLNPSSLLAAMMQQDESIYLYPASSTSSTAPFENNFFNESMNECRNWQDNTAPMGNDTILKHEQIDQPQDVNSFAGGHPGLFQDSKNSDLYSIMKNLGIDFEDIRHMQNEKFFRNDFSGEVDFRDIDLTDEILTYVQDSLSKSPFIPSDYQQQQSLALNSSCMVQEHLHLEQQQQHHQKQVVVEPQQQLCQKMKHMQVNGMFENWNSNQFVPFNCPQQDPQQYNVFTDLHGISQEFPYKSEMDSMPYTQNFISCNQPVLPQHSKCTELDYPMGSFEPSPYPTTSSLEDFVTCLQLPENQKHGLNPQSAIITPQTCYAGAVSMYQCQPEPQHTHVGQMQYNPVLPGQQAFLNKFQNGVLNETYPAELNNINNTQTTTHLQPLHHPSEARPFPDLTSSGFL
Sequence of Hepatocyte nuclear factor 3-beta (Homo sapiens) (Q9Y261 whole entry, looked up): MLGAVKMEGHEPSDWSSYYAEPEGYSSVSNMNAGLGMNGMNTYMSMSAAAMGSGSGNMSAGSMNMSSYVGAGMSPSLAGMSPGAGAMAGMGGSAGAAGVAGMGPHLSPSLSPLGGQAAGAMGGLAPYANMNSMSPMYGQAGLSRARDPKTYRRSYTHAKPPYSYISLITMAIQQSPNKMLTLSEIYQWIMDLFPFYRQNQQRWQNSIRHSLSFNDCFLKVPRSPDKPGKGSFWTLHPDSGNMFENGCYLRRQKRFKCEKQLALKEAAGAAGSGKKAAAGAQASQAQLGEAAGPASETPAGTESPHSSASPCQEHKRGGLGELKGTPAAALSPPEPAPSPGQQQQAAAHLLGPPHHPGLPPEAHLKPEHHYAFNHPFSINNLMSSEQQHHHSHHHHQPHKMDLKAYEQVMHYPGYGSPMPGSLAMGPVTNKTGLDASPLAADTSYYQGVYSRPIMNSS
Sequence of Retinoic acid receptor alpha (Homo sapiens) (P10276 whole entry, looked up): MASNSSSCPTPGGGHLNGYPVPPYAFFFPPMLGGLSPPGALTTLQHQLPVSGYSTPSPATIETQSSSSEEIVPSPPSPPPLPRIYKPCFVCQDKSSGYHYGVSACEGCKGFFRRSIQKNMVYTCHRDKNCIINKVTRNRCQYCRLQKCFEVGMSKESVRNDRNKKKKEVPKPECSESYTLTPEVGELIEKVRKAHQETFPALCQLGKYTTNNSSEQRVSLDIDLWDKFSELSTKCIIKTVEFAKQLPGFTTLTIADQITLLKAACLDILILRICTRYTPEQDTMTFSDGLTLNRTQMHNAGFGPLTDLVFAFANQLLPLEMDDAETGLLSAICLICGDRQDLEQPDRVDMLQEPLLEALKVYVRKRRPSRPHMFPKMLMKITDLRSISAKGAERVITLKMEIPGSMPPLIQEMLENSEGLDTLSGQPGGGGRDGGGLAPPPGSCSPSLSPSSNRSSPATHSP
Sequence of CCAAT/enhancer-binding protein beta (Homo sapiens) (P17676 whole entry, looked up): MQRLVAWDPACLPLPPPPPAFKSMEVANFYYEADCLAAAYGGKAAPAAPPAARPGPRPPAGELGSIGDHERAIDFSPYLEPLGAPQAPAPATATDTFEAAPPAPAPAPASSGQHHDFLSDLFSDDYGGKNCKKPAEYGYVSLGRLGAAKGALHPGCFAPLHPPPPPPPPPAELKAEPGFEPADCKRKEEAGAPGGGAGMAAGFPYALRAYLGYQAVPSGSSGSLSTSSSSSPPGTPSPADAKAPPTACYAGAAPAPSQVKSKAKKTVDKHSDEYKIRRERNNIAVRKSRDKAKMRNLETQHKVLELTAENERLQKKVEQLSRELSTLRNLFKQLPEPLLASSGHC

Cc1noc(NS(=O)(=O)c2ccc(N)cc2)c1C
not listed: [20]
inactive: all other assays above

CC(C)c1ccc(O)c(C(C)C)c1
active: [16] 41.2 µM
not listed: [17]
inactive: all other assays above

CCOC(=O)CC(=O)c1ccccc1
not listed: [16]
inactive: all other assays above

CCC1COC(=O)O1 (configuration not stated)
not listed: [17] | [20]
inactive: all other assays above

CC(=O)CCC=C(C)C
not listed: [20]
inactive: all other assays above

CCC(C)N (configuration not stated)
not listed: [17]
inactive: all other assays above

C=CCOC(=O)c1ccc(C(=O)OCC=C)c(C(=O)OCC=C)c1
active: [12] 140 µM | [16] 22.8 µM
not listed: [20]
inactive: all other assays above
